14 compounds from PubChem BioAssay (NCI) can be followed below.

The panel holds about 83,000 compounds, 20% with a hit somewhere; the sample as a whole holds those more often.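 Percent growth is the endpoint: 0 to 100 indicates growth inhibition (40 means 60% inhibition), 0 means no net growth, and negative values indicate cell death.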 A number with no mark means an inactive call. Calls of active or inactive are those of the source. How the source made its calls: active means growth percent below 10; inactive means the rest.

The experiment relates to HL-60(TB) leukemia. Nature of the experiment: NCI-60 one-dose screen, 48 h (100 = growth as untreated, 0 = no growth, -100 = all killed). The conditions noted are these: 10 µM unless noted.
With `CCOC(=O)/C=C1\S/C(=N\Nc2cc(=O)[nH]c3ccc(OC)cc23)N(c2ccccc2)C1=O`, the growth was 96.1%.
The value for `CN1C(=O)N(C)C2NC(N/N=C/c3ccccc3)=NC21` (centres undefined) was 99.6%; that for `CCc1ccc(-c2nc(SCC(=O)NC3CCCCC3)n[nH]2)cc1` was 56.3%.
The value for `Cn1cc(-c2nonc2-c2c[nH]c3ccccc23)c2ccccc21` was 1.04% (active).
With `O=c1nc(N2CCOCC2)oc2c(-c3cccc4ccccc34)cccc12` the figure was 93.6%; with `CC1=C(C(=O)/C=C/c2c[nH]c3ccccc23)C(c2ccccc2)NC(=S)N1` (centres undefined), 99.5%.
As to `c1ccc(C2CC(c3cccc(Nc4ccncc4)c3)=NN2c2ccccc2)cc1` (centres undefined), the growth was -8.94% (active).
With `CCOC(=O)c1c(Nc2nc3ccccc3s2)sc2c1CCC(=O)C2` the figure was 58.7%; with `COc1ccc(/C=N\Nc2nc(SCC(C)C)nc(-c3ccc(OC)cc3)c2C#N)cc1`, 35.8%; with `COc1ccc(C/C(=C(\C)c2ccc(OCCN3CCCC3)cc2)c2ccc(OCCN3CCCC3)cc2)cc1`, -58.1% (active).
With `COc1ccc(Cn2cc3c(c2-c2cc(OC)c(OC)c(OC)c2)CCc2c(CO)noc2-3)cc1` the figure was -36.2% (active).
With `Fc1ccc2[nH]cc(-c3nc(-c4c[nH]c5c(Cl)nccc45)cs3)c2c1` the figure was 35.4%.
Turning to `NC(=O)c1ccc[n+](CC(=O)N2CCN(c3cc4c(cc3F)c(=O)c(C(=O)O)cn4C3CC3)CC2)c1`, the growth is 106%.
With `CCCCN(CCCC)CCCn1c(-c2ccccc2)ccc1-c1ccccc1`, the growth is 61.6%.
